Only some compounds are listed: those with a hit (about 5.7% of all), similar ones and a draw of the others.
IL1B secr inh: qHTS for Inhibitors of Inflammasome Signaling: IL-1-beta AlphaLISA Primary Screen; actives 4.7% (n = 360,000); THP-1 LPS/ATP IL-1B secretion, AlphaLISA, 16 h; stronger effect = lower value; activity change, % at 57.5 µM; AID 743279, 2014; in the data active = activity change below about -50%; inconclusive = mostly about -30% to -49%; also: % is scaled to controls: 0 for no effect and ±100 for the full control effect
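THP-1 cells pretreated 1 hr with compounds (up to 57.5 uM final), then stimulated with LPS (250 ng/mL final) plus ATP (1.25 mM final); secreted IL-1B measured by AlphaLISA after 16 hr, decreased signal indicating inhibition.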
ATXN2 expr inh: Primary qHTS for Inhibitors of ATXN expression; Potency, µM (doses to about 57 µM), for the others: at the top dose activity change, negative = inhibition, usual class: inhibitors; HEK-293 ATXN2-luciferase reporter, luminescence, 24 h; actives 0.72% (n = 360,000); also: potency is read from the fitted curve at half-maximal effect; % is scaled to controls: 0 for no effect and ±100 for the full control effect; nearly all actives have a fitted effect of over 55% in size
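qHTS (up to 57 uM final) was run with 24 h compound exposure of reporter cells at 37 °C. Each well was multiplexed: SteadyGlo luminescence measured ATXN2-luciferase expression after a fluorogenic Gly-Phe-AFC viability readout (25 uM final).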
HepG2 tox: qHTS for Inhibitors of TGF-b: Cytotox Counterscreen; Potency, µM (top dose mostly 46.1 µM), inactives show top-dose activity change, negative = cytotoxicity, actives largely listed as cytotoxic; HepG2 CAGA-GFP viability, ATP luminescence, 18 h; actives 0.76% (n = 410,000); also: potency is read from the fitted curve at half-maximal effect
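CellTiter-Glo luminescence gave cytotoxicity after 18 hours at 37 degrees C. The cells were HepG2 CAGA-GFP in 1% FBS DMEM, stimulated with 500 pg/mL TGF-beta after compound addition. %Activity was normalised to no-cell wells (complete cell-killing) and DMSO (no toxicity), and curves were fitted and classified.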
TGFb inhibitor: qHTS for Inhibitors of TGF-b; HepG2 CAGA-GFP TGF-b/SMAD3 reporter, GFP fluorescence, 18 h; TGF-beta stimulated, 500 pg/mL final; Potency, µM (highest dose often 46.1 µM), inactives show at the top dose activity, negative = inhibition, most hits filed as inhibitors; actives 1.2% (n = 410,000); AID 588855, 2011; also: potency is read from the fitted curve at half-maximal effect; % is scaled to controls: 0 for no effect and ±100 for the full control effect; nearly all actives have a fitted effect of over 65% in size
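GFP signal (ex488/em500-530) from TGF-beta-stimulated HEPG2 CAGA-GFP cells, 500 pg/mL final, 18 h at 37 degrees C in DMEM plus 1% FBS, normalized to unstimulated and DMSO-stimulated controls.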
ATXN viability: Viability Counterscreen for Primary qHTS for Inhibitors of ATXN expression; S2 cells (HEK-293 line with an ATXN2-luciferase reporter) viability, CellTiter-Fluor protease fluorescence, 24 h; Potency, µM (series often up to 56.7 µM), usual class: cytotoxic; actives 0.49% (n = 400,000); also: potency is read from the fitted curve at half-maximal effect; nearly all actives have a fitted effect of over 40% in size
The depositor's hits bear a star. Unless noted, calls follow the shape of the dose curve; as a rule, active = well fitted curve in the direction sought with a large enough effect; inconclusive = small, poorly fitted or top-dose-only effect, or another doubt; inactive = no such curve, though single readings can be large; an effect the other way counts as inactive or inconclusive.

Screening N=c1c2c(-c3ccccc3)c(-c3ccccc3)n(Cc3ccco3)c2ncn1Cc1ccccc1 returned IL1B secr inh -15, ATXN2 expr inh -24%, HepG2 tox -23%, TGFb inhibitor -5% and ATXN viability inactive.
Screening COc1ccc(Br)cc1CNC(=O)C(C)n1nc(C)n2c(cc3occc32)c1=O (centres undefined) returned HepG2 tox -15%.
Screening Cc1ccc(C#CC[N+](C)(C)CC#Cc2ccccc2)cc1 returned IL1B secr inh -77*, ATXN2 expr inh -34%, HepG2 tox 8%, TGFb inhibitor -20% and ATXN viability inactive.
Screening CCC(C)NCCOCCOc1ccc(C)cc1OC (centres undefined) returned IL1B secr inh 18, ATXN2 expr inh -10%, HepG2 tox 3%, TGFb inhibitor 9% and ATXN viability inactive.
CN(C)CCCn1c(=S)[nH]c2ccccc2c1=O was read as IL1B secr inh -20, ATXN2 expr inh -11%, HepG2 tox -13%, TGFb inhibitor 4% and ATXN viability inactive.
For N#C/C(=C\c1ccc(O)cc1)C(=O)NCc1ccccc1 the results were IL1B secr inh -63*, ATXN2 expr inh 3%, HepG2 tox -10%, TGFb inhibitor 0% and ATXN viability inactive.
Screening Cc1ccc(C(C)C)c(OCC(=O)Nc2ccc(Cl)cn2)c1 returned IL1B secr inh -3, ATXN2 expr inh -21%, HepG2 tox -30%, TGFb inhibitor 2% and ATXN viability inactive.
Screening Cc1ccc(-n2nnnc2C(Cl)c2nnnn2-c2ccc(C)cc2)cc1 returned IL1B secr inh -59*, HepG2 tox -51%, TGFb inhibitor inconclusive and ATXN viability inconclusive.
`CCCNc1nc(Nc2ccc([N+](=O)[O-])cc2)nc(N2CCOCC2)n1` gave HepG2 tox 8% and TGFb inhibitor 14%.
Screening CC(C)(C)C(=O)OCCNc1nc(-c2ccccc2)nc2ccccc12 returned IL1B secr inh -54*, ATXN2 expr inh -13%, HepG2 tox -18%, TGFb inhibitor 3% and ATXN viability inconclusive.
`CCCCN(C)S(=O)(=O)c1ccc(C(=O)N(CCN(C)C)c2nc3ccc(C)cc3s2)cc1` gave IL1B secr inh -9, HepG2 tox 0%, TGFb inhibitor 2% and ATXN viability inactive.
Screening COc1ccccc1CNC(=O)c1ccc2nc3[nH]c4ccccc4c3nc2c1 returned IL1B secr inh -53*, ATXN2 expr inh inconclusive, HepG2 tox -91%, TGFb inhibitor -20% and ATXN viability inconclusive.
COc1ccc(C(C)=O)cc1COC(=O)c1cnc(Cl)c(Cl)c1 was read as IL1B secr inh -82*, ATXN2 expr inh 1%, HepG2 tox -6%, TGFb inhibitor inconclusive and ATXN viability inactive.
For Cc1cc(N2CCOCC2)nc2ccc(NC(=S)N3CCCCC3C)cc12 (centres undefined) the results were IL1B secr inh -67*, ATXN2 expr inh -20%, HepG2 tox -2%, TGFb inhibitor -18% and ATXN viability inactive.
Screening COc1cccc2cc(C(=O)NCc3ccco3)c(=O)oc12 returned IL1B secr inh -13, ATXN2 expr inh 18%, HepG2 tox 26%, TGFb inhibitor 1% and ATXN viability inactive.
O=S(=O)(c1ccccc1Br)N(Cc1ccccc1)Cc1ccco1 was read as HepG2 tox -24% and TGFb inhibitor inconclusive.
Screening COc1cc(-c2nnc(NC(=O)CCS(=O)(=O)c3ccc(F)cc3)o2)cc(OC)c1OC returned IL1B secr inh 6, ATXN2 expr inh 86%, HepG2 tox 3%, TGFb inhibitor inconclusive and ATXN viability inconclusive.
`CCc1cc2cc(C)ccc2nc1SCC(=O)N1CC(=O)Nc2ccccc21` gave IL1B secr inh -74*, ATXN2 expr inh 2%, HepG2 tox 0%, TGFb inhibitor -28% and ATXN viability inactive.
O=C1/C(=C\c2ccc(Cl)c(Cl)c2)CN(C(=O)CCN2CCOCC2)C/C1=C/c1ccc(Cl)c(Cl)c1 was read as IL1B secr inh -101*, ATXN2 expr inh 6.7µM*, HepG2 tox 16µM*, TGFb inhibitor 2.8µM* and ATXN viability 6.7µM*.
COc1ccc(Cl)cc1NC(=O)CN(C)C(=O)c1cn(-c2ccccc2)nc1-c1cccnc1 was read as IL1B secr inh -91*, ATXN2 expr inh -21%, HepG2 tox -14%, TGFb inhibitor 25% and ATXN viability inactive.
`O=C1NC2(CCCCCC2)C(=O)N1Cc1ccc(Cl)cc1Cl` gave IL1B secr inh -63*, ATXN2 expr inh -24%, HepG2 tox -1%, TGFb inhibitor -12% and ATXN viability inactive.
For CN(CCCNC(=O)c1cccn2c(=O)c3ccccc3nc12)Cc1ccccc1 the results were IL1B secr inh inconclusive, ATXN2 expr inh inconclusive, HepG2 tox -30%, TGFb inhibitor 11µM* and ATXN viability inconclusive.
For COc1cccc(NC(=O)CSc2nc3c(sc4ccccc43)c(=O)n2CCN(C)C)c1 the results were IL1B secr inh -108*, ATXN2 expr inh -10%, HepG2 tox -1%, TGFb inhibitor inconclusive and ATXN viability inactive.
CCOc1cccc2sc(N(CCCN(C)C)C(=O)c3ccc(C(=O)c4ccccc4)cc3)nc12 was read as IL1B secr inh -88*, ATXN2 expr inh inconclusive, HepG2 tox -82%, TGFb inhibitor inconclusive and ATXN viability inconclusive.
`CCOc1ccc2nc3cc(N)ccc3c(N)c2c1` gave ATXN2 expr inh 13µM* and ATXN viability inconclusive.
Screening CNCC(=O)Nc1ccc(Cl)c(C(F)(F)F)c1 returned IL1B secr inh -10, ATXN2 expr inh -30%, HepG2 tox -37%, TGFb inhibitor 4% and ATXN viability inactive.
For O=C(NCCS(=O)(=O)N1CCN(c2ccc(F)cc2)CC1)c1cccc(C(F)(F)F)c1 the results were HepG2 tox -12% and TGFb inhibitor -11%.
Screening CN1CCN(C2=Nc3ccccc3Sc3ccc(Cl)cc32)CC1 returned ATXN2 expr inh -5% and ATXN viability inactive.
Screening CNc1ncnc2sc(-c3ccccc3)cc12 returned IL1B secr inh -77*, ATXN2 expr inh 10%, HepG2 tox -5%, TGFb inhibitor 5% and ATXN viability inactive.
Screening COc1cccc(-c2csc(N3CCN(C(=O)C4CCCCC4)CC3)n2)c1 returned IL1B secr inh -73*, ATXN2 expr inh -1%, HepG2 tox -23%, TGFb inhibitor inconclusive and ATXN viability inactive.

High-throughput results: PubChem BioAssay, National Center for Advancing Translational Sciences (NCATS)
